By ΔTm is commonly meant the change in melting temperature against a reference sample.

Assay [1] has as its target Bromodomain-containing protein 4 (Homo sapiens) (UniProt O60885). Conditions: Compound concentration 10.0 uM, Protein concentration 2.0 uM.
The target in assay [2] is T1, Transcription intermediary factor 1-alpha (Homo sapiens) (UniProt O15164).
T1 sequence (whole entry): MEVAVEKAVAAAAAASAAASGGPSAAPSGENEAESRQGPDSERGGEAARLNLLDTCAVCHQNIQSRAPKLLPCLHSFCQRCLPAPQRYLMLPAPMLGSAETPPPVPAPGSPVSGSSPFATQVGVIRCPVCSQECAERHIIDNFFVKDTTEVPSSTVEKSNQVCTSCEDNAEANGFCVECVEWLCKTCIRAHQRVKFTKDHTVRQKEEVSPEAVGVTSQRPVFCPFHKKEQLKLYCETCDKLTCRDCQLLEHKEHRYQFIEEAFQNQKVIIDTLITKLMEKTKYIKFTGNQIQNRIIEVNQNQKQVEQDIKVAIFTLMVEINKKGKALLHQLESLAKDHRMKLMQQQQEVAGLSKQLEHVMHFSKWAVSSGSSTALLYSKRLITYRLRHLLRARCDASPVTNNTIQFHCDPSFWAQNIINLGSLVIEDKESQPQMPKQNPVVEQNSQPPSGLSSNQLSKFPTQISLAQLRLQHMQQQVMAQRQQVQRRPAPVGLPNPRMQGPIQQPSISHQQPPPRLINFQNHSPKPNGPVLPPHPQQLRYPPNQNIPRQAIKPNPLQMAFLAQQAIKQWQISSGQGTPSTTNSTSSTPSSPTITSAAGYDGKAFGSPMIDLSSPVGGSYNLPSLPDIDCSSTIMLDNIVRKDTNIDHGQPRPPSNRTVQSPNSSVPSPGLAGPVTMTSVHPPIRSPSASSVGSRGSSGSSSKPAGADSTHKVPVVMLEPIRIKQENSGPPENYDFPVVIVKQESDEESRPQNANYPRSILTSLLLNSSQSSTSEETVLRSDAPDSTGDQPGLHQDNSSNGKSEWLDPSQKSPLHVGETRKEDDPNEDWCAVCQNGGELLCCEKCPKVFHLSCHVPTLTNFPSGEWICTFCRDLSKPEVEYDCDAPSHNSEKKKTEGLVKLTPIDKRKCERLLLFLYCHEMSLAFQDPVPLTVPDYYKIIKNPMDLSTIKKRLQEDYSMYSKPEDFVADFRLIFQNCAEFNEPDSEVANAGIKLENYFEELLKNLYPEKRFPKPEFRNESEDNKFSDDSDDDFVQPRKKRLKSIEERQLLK
Conditions: Compound concentration 10.0 uM, Protein concentration 2.0 uM.

With `CC(=O)c1cc(-c2cc(C(=O)NC3CC3)ccc2C)c2ncccn12`, the thermal shift (ΔTm) came out at 0.28 °C in assay [1] and 0.37 °C in assay [2].

The values above are taken from ChEMBL document CHEMBL4649997, “Data for probe TP-472” (2021).
